Measurements published in ChEMBL document CHEMBL1961873, “Compounds: GSK PKIS; Assays: Nanosyn kinase panel” (2012).

Assays:
[1] = biological target: Sphingosine kinase 1 (Homo sapiens) (UniProt Q9NYA1); settings: at 1 µM;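 further: mean SPHK1 inhibition value reported from the GSK PKIS kinase panel screen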
[2] = biological target: T1, Sphingosine kinase 2 (Homo sapiens) (UniProt Q9NRA0); settings: at 0.1 µM
T1 sequence (whole entry): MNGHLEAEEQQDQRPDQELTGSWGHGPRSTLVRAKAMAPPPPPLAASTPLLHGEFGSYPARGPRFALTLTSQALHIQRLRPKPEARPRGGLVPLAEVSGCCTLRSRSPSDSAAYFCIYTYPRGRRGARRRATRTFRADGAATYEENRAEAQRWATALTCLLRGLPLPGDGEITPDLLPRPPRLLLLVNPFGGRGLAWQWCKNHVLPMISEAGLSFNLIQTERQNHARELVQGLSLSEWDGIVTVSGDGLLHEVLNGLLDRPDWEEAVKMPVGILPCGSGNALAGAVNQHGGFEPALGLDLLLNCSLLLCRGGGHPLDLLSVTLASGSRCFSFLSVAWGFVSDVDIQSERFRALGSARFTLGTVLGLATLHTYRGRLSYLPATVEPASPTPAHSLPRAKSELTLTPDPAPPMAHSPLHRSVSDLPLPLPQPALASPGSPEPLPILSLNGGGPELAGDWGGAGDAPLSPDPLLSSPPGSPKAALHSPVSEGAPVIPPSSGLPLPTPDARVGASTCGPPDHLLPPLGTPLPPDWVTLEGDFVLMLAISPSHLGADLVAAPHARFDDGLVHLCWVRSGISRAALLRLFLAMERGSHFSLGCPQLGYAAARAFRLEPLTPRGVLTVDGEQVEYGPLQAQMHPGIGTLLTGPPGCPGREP

[3] = biological target: T1, Sphingosine kinase 2 (Homo sapiens); settings: at 1 µM
[4] = biological target: Casein kinase II subunit alpha (Homo sapiens) (UniProt P68400); settings: at 0.1 µM
Casein kinase II subunit alpha (Homo sapiens), sequence (P68400 whole entry, looked up): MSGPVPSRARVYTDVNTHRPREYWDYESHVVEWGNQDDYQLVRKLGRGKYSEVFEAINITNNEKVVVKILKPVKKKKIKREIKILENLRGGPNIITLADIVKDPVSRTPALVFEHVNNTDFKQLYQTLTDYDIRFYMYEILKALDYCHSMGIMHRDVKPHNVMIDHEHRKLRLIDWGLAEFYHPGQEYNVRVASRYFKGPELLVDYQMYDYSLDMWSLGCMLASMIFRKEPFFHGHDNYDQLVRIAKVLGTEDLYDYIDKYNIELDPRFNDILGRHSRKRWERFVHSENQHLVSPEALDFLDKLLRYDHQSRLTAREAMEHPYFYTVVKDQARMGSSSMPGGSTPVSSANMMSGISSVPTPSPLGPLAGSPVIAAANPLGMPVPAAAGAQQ

[5] = biological target: Casein kinase II subunit alpha (Homo sapiens) (UniProt P68400); settings: at 1 µM
[6] = biological target: T2, Inhibitor of nuclear factor kappa-B kinase subunit alpha (Homo sapiens) (UniProt O15111); settings: at 0.1 µM
T2 sequence (whole entry): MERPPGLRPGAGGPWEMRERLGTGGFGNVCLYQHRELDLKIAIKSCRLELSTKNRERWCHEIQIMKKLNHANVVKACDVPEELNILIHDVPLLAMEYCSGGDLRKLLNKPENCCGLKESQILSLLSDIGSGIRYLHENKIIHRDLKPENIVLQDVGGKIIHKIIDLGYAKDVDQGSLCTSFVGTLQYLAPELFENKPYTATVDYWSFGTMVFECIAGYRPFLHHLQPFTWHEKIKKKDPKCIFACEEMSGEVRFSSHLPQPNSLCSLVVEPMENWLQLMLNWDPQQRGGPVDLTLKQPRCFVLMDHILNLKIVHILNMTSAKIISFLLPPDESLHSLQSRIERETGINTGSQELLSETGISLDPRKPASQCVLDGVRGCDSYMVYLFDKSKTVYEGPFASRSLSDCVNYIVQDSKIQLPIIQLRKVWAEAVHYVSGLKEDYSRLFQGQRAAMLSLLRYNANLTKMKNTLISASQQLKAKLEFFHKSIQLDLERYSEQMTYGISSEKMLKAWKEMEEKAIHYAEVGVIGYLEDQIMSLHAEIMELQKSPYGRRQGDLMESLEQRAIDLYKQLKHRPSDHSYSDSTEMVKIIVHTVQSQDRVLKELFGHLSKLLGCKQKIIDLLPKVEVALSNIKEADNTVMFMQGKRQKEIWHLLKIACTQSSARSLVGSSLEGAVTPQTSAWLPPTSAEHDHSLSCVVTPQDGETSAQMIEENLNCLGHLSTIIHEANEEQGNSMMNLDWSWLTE

[7] = biological target: T2, Inhibitor of nuclear factor kappa-B kinase subunit alpha (Homo sapiens); settings: at 1 µM
[8] = biological target: T3, Inhibitor of nuclear factor kappa-B kinase subunit beta (Homo sapiens) (UniProt O14920); settings: at 0.1 µM
T3 sequence (whole entry): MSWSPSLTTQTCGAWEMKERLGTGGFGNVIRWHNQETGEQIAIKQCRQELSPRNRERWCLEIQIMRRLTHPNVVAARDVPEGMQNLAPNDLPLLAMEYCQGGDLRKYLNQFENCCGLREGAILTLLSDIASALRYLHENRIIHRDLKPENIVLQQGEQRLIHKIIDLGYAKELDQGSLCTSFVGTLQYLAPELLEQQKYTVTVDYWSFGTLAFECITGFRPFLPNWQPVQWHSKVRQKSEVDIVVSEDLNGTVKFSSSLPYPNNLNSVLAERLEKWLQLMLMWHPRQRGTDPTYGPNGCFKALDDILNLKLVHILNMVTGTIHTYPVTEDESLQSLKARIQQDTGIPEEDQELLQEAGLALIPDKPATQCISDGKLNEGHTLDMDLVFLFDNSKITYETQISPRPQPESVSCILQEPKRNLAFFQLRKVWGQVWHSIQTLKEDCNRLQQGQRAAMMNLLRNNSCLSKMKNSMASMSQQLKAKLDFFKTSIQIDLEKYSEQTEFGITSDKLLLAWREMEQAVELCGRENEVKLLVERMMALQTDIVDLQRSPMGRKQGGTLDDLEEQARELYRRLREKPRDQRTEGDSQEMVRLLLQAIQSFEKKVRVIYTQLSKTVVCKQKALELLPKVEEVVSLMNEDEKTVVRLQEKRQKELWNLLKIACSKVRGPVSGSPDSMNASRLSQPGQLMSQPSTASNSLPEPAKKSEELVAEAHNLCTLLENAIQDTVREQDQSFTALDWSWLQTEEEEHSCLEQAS

[9] = biological target: T3, Inhibitor of nuclear factor kappa-B kinase subunit beta (Homo sapiens); settings: at 1 µM
[10] = biological target: T4, Inhibitor of nuclear factor kappa-B kinase subunit epsilon (Homo sapiens) (UniProt Q14164); settings: at 0.1 µM
T4 sequence (whole entry): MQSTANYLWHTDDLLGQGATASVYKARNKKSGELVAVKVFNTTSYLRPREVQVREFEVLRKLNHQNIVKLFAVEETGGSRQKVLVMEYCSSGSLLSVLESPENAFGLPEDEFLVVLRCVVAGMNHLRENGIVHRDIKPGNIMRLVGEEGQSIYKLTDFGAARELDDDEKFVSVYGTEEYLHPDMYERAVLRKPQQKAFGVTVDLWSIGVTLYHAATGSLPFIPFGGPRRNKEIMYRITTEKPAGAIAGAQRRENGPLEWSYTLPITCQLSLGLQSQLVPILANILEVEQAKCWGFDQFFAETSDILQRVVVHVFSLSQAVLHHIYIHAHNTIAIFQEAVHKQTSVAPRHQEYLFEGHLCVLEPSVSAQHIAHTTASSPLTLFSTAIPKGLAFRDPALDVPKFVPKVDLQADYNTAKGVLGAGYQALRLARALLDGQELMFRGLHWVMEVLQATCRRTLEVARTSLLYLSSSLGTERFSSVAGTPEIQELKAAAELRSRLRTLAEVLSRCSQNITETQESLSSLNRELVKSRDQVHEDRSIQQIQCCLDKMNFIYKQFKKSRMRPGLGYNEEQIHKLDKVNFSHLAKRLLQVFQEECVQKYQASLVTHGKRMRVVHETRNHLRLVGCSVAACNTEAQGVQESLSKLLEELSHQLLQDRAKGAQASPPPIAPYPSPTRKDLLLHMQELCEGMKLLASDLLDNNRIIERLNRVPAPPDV

[11] = biological target: T4, Inhibitor of nuclear factor kappa-B kinase subunit epsilon (Homo sapiens); settings: at 1 µM
[12] = biological target: T5, Serine/threonine-protein kinase Nek1 (Homo sapiens) (UniProt Q96PY6); settings: at 0.1 µM
T5 sequence (whole entry): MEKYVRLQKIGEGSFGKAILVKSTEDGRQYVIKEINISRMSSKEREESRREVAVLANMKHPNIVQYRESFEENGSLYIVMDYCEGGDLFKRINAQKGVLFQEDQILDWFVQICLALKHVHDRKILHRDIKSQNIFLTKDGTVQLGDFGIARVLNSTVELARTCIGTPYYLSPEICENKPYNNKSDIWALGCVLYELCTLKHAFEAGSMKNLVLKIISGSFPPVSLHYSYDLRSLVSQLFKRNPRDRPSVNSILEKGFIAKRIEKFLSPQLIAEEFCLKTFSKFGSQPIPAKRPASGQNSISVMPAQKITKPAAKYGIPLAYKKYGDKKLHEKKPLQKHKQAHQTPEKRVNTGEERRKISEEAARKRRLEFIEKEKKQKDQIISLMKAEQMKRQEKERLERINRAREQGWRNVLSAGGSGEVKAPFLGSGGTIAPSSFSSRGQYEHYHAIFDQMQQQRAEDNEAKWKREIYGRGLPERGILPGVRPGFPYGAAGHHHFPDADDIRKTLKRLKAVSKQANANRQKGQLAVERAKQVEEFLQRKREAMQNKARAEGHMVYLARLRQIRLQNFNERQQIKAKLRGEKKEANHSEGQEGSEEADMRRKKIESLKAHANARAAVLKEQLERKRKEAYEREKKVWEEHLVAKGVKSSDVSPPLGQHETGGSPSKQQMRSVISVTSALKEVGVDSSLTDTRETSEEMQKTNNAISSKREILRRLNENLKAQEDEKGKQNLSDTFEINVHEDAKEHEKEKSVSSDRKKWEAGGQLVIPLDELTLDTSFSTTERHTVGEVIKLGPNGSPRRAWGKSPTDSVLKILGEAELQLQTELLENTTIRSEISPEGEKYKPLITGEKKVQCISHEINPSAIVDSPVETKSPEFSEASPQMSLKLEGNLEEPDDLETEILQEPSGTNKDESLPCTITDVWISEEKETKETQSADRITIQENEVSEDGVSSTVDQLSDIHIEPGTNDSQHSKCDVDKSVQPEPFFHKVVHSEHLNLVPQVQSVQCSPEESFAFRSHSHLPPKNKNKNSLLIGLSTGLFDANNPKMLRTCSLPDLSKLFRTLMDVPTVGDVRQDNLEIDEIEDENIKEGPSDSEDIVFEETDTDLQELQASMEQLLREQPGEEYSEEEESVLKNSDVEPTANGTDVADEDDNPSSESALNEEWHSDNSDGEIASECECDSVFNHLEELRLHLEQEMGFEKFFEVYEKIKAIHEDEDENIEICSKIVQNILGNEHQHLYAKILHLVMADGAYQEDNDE

[13] = biological target: T5, Serine/threonine-protein kinase Nek1 (Homo sapiens); settings: at 1 µM
[14] = biological target: T6, Serine/threonine-protein kinase Nek2 (Homo sapiens) (UniProt P51955); settings: at 0.1 µM
T6 sequence (whole entry): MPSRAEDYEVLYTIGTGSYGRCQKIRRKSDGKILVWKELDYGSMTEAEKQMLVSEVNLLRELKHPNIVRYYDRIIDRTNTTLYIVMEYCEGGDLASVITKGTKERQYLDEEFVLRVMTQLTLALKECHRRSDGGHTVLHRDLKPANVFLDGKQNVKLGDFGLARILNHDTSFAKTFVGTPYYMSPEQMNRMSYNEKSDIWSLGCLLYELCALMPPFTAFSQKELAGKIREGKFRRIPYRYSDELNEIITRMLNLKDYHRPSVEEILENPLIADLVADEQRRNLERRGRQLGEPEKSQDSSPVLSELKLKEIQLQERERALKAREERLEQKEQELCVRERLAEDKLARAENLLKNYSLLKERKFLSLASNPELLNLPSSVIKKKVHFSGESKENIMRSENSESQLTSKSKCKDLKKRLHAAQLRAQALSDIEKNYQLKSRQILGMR

[15] = biological target: T6, Serine/threonine-protein kinase Nek2 (Homo sapiens); settings: at 1 µM
[16] = biological target: Serine/threonine-protein kinase Nek6 (Homo sapiens) (UniProt Q9HC98); settings: at 0.1 µM
Serine/threonine-protein kinase Nek6 (Homo sapiens), sequence (Q9HC98 whole entry): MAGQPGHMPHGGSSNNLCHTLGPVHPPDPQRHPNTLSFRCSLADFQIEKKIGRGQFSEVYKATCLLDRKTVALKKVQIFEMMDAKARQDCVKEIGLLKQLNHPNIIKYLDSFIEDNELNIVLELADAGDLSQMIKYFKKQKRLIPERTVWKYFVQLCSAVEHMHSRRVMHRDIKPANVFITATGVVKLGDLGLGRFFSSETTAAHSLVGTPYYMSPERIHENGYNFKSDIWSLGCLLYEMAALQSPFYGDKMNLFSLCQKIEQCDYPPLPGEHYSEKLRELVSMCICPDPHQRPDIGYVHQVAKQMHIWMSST

[17] = biological target: Serine/threonine-protein kinase Nek6 (Homo sapiens) (UniProt Q9HC98); settings: at 1 µM
[18] = biological target: Serine/threonine-protein kinase Nek7 (Homo sapiens) (UniProt Q8TDX7); settings: at 0.1 µM
Serine/threonine-protein kinase Nek7 (Homo sapiens), sequence (Q8TDX7 whole entry, looked up): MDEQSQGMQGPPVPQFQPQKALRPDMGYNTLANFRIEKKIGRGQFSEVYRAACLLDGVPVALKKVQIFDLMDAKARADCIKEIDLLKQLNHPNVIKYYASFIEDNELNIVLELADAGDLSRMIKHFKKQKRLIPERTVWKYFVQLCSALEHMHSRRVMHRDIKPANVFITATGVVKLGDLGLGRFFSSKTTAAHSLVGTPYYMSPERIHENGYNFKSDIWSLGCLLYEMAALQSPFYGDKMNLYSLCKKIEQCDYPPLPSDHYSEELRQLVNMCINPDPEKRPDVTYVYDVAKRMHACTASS

[19] = biological target: Serine/threonine-protein kinase Nek7 (Homo sapiens) (UniProt Q8TDX7); settings: at 1 µM
[20] = biological target: T7, Serine/threonine-protein kinase Nek9 (Homo sapiens) (UniProt Q8TD19); settings: at 0.1 µM;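 further: reported value is the mean percent inhibition of NEK9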
T7 sequence (whole entry): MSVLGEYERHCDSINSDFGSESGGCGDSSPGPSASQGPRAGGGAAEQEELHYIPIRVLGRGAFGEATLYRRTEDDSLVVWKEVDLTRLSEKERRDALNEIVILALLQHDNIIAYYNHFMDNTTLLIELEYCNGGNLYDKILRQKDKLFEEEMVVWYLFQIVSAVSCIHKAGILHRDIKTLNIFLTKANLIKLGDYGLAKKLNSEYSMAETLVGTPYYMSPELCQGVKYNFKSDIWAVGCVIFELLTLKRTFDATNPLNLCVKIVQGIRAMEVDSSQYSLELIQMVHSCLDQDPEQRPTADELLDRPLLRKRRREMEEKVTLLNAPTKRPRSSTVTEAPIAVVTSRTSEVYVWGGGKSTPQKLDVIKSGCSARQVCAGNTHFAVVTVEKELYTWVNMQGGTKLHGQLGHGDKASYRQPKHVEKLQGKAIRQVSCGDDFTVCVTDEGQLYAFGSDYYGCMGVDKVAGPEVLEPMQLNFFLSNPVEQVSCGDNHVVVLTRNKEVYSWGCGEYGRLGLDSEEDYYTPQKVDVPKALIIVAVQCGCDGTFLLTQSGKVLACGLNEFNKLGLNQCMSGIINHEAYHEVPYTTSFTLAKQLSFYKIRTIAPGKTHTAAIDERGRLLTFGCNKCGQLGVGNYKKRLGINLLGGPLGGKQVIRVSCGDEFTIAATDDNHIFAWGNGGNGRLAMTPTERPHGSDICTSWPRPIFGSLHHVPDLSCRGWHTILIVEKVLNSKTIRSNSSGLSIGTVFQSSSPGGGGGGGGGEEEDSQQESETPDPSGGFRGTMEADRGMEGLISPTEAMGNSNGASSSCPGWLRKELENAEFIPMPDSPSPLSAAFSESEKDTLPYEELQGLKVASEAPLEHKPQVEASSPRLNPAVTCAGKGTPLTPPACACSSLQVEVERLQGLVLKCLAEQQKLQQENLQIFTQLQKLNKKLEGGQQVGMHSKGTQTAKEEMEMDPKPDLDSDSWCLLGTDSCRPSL

Sphingosine kinase 1 (Homo sapiens), sequence (Q9NYA1 whole entry): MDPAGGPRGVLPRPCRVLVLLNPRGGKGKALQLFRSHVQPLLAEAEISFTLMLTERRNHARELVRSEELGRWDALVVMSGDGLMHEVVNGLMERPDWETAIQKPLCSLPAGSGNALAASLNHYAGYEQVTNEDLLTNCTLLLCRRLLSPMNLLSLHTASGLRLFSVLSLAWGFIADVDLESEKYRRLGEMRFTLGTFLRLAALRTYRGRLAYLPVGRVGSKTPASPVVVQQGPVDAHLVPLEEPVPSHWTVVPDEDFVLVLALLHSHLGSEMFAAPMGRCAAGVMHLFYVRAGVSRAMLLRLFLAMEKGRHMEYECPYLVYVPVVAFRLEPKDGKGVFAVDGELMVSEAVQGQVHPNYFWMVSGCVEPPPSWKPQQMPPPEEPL

Structure (SMILES)	inhibition [1] [%]	inhibition [2] [%]	inhibition [3] [%]	inhibition [4] [%]	inhibition [5] [%]	inhibition [6] [%]	inhibition [7] [%]	inhibition [8] [%]	inhibition [9] [%]	inhibition [10] [%]	inhibition [11] [%]	inhibition [12] [%]	inhibition [13] [%]	inhibition [14] [%]	inhibition [15] [%]	inhibition [16] [%]	inhibition [17] [%]	inhibition [18] [%]	inhibition [19] [%]	inhibition [20] [%]
Cc1ccc2c(c1)/C(=N/Nc1ccc(S(N)(=O)=O)cc1)C(=O)N2	0.07	0.19	0.62	-2.8	-4.47	8.72	4.99	1.92	1.12	-5.56	-2.89	-0.29	1.65	0.94	0.07	-2.33	-1.82	2.58	2.3	2
CCn1c(-c2nonc2N)nc2c(C#CC(C)(C)O)nc(OCCNC)cc21	0.34	0.23	3.77	3.96	3.67	8.37	7.87	7.32	8.81	15.2	46.6	1.96	2.74	5.33	2.6	2.62	1.71	4.06	9.15	7.21
